Measured values published in PubChem BioAssay.
Values joined by “and” are separate entries in the source; they are usually repeats but may differ in a detail not shown here. Identical values can stand only once. Records with an inconclusive call do not appear. Active and inactive are the calls of the source.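 The calls were made as follows, unless noted: active = normalized viability below 100% at a tested concentration; inactive = the rest.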

Experiments:
[1] = P. berghei load reduction in hepatocytes – cell-based, HepG2, luciferase luminescence, HepG2 viability, primary screen (AID 624349; in the data active = parasite load remaining mostly below about 12%, no sharp cut-off; inactive = mostly above about 10%;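 also: 100% = mean of DMSO negative control wells on the same plate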); details: P. berghei liver stage in HepG2, luciferase luminescence, concentration not given here; parasite load remaining: stronger effect = lower value; viability: measured here: HepG2 viability without parasites
[2] = Wnt pathway potentiators raising nuclear beta-catenin – imaging, WNT3A-conditioned medium, mouse C2C12, NPC library, primary screen (AID 1117326; in the data active = nuclear beta-catenin stimulation mostly above about 4.2%, no sharp cut-off; inactive = mostly below about 10%); details: stronger effect = higher value
[3] = stimulators of insulin release from INS-1E, primary screen, cell-based, 5 mM glucose, NPC library (AID 1117329;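 active = compound raises insulin release from rat beta cells at 5 mM glucose, no numeric limit stated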); details: rat INS-1E insulin secretion, at 10 µM, stronger effect = higher value
[4] = growth inhibition of GSK3B-pretreated HCT116 cells – cell-based, CellTiter-Glo, 0.2 to 20 µM (AID 1117336;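 active = compounds lowering colon cancer cell viability after pretreatment blocking the GSK3B kinase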); details: HCT116 viability after GSK3B inhibitor, at 20 µM, stronger effect = higher value
[5] = inhibition of endothelial tube formation, primary screen, imaging, VEGF stimulated, CD31 staining, tube area, NPC library (AID 1117340;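 active = compound that reduces growth-factor-driven endothelial tube area in a mixed cell culture, no cutoff stated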); details: VEGF-stimulated ADSC/ECFC co-culture, at 10 µM, stronger effect = higher value
[6] = GLP1 release stimulators, primary, NCI-H716, NPC library (AID 1117341;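 active = compound raises GLP1 secretion from the human gut endocrine cells, with no numeric limit stated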); details: NCI-H716 cells, at 10 µM, stronger effect = higher value
[7] = HCT116 colon cancer cell growth inhibition, primary screen, CellTiter-Glo luminescence, NPC library (AID 1117342;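 active = compounds that lower survival of HCT116 colon cancer cells in the luminescence readout, no numeric limit stated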); details: at 20 µM (top of the series)
[8] = reduced SW480 viability measured with CellTiter-Glo, NPC library, primary (AID 1117343;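 active = compounds that lower viability of the colon cancer cells in the luminescence readout, with no numeric limit stated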); details: CellTiter-Glo luminescence; at 20 µM (top of the series) unless noted
[9] = NPC library primary testing for decreased DLD-1 cell viability via CellTiter-Glo (AID 1117346;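 active = compounds that lower survival of DLD-1 colon cancer cells in the luminescence readout, no cutoff given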); details: DLD-1 viability, CellTiter-Glo luminescence; at 20 µM (top of the series)
[10] = system: Aerobactin synthetase IucA (Klebsiella pneumoniae); test: inhibition of K. pneumoniae IucA enzyme – biochemical, Tocris library, absorbance (AID 1345561; call rule not given here;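 also: 100% = enzyme without compound and 0% = no enzyme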); details: purified IucA enzyme assay, absorbance (OD) read-out; stronger effect = lower value;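 tested at 8 µM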
[11] = viability loss in pontine glioma line – cell-based, SU-DIPG-XVII, MIPE5.0, CellTiter-Glo, qHTS, dose response (AID 1347060; cut-off not given, nearly all actives have AC50 up to about 26 µM;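 also: cells exposed to compound for 48 hours before viability readout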); details: CellTiter-Glo ATP luminescence
[12] = viability loss in pontine glioma line – cell-based, SU-DIPG-XIII, MIPE4.0, CellTiter-Glo, qHTS, dose response (AID 1347061; cut-off not given, nearly all actives have AC50 up to about 37 µM;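 also: cells exposed to compound for 48 hours before readout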); details: CellTiter-Glo ATP luminescence
[13] = growth inhibition of DIPG cells – cell-based, MIPE5.0 library, qHTS (AID 1347068; cut-off not given, nearly all actives have IC50 up to about 30 µM); details: SU-DIPG-XXV viability
[14] = viability loss with induced miR-34 in A549 – imaging, A549 dox-inducible miR-34, nuclei and caspase counts, primary screen (AID 1347080;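 active = compounds whose cell count with miR-34 switched on is under 0.7 times the count with it off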); details: A549 miR-34 inducible, Hoechst nuclei count, 48 h
[15] = MELAS cybrid and Rieske KO viability enhancers – cell-based, MELAS cybrids, Rieske KO mouse fibroblasts, CellTiter-Glo, primary screen (AID 1508586); details: low glucose;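 also: z relative to plate mean and SD of compound and empty wells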
[16] = drug combination growth inhibition, ovarian cancer – cell-based, oncology-focused library, rucaparib conditional, profiling panel (AID 1508598); details: patient-derived ovarian cancer cells, CellTiter-Glo viability, 144 h, stronger effect = lower value
[17] = molecular target: NAD(+) hydrolase SARM1 (Homo sapiens) (UniProt Q6SZW1); test: blocking NAD cleavage by SARM1 SAM-TIR – cell lysate, NAD-Glo luminescence (AID 1508614;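 active = compound whose remaining NAD level is above about 45 nM, limit read from the data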;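 also: higher remaining NAD means stronger inhibition of SARM1 NADase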); details: SAM-TIR HEK293T lysate NADase, at 1 µM, stronger effect = higher value
Chain of NAD(+) hydrolase SARM1 (Homo sapiens) (Q6SZW1 whole entry, looked up): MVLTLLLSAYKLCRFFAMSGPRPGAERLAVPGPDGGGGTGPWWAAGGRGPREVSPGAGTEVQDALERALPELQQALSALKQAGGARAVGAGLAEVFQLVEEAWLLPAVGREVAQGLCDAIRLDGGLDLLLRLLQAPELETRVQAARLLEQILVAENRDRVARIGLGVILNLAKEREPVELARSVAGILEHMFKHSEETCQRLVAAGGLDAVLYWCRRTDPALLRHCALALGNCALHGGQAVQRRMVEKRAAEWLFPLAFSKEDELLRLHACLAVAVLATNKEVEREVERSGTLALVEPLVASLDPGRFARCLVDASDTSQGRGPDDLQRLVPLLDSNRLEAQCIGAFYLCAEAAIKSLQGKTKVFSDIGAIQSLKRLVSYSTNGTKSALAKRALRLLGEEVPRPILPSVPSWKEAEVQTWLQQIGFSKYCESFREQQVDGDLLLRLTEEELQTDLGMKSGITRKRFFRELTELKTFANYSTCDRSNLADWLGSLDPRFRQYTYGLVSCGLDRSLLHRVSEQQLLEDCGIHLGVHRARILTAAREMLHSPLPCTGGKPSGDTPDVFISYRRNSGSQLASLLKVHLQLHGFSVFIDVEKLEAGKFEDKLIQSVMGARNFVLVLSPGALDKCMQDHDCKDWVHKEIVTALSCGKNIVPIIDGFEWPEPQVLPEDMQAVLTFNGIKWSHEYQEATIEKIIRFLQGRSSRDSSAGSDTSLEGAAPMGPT

[18] = galactose survival enhancers in mitochondrial complex I cybrids – cell-based, galactose medium, ATP luminescence, primary screen (AID 1645843;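 active = z-score of at least 1.8 in each of two replicates, scored against plate mean and spread of sample wells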;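 also: positive z means more ATP and so rescue of galactose-driven cybrid death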); details: complex I mutant cybrid cells, 72 h, stronger effect = higher value
[19] = EMT-state selective cytotoxicity in co-culture – imaging, PC-3E GFP, TEM4-18 mCherry, primary screen (AID 1345086;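 active = compounds killing one labelled cell type while sparing the other, by normalised counts and ratio limits, not self-fluorescent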;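 as to all read-outs here: cells exposed to compound for 72 h before imaging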;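 as to red/green cell ratio (normalised): normalised mesenchymal count divided by normalised epithelial count so high means epithelial killing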); details: PC-3E GFP / TEM4-18 mCherry co-culture, imaging cell counts, at 1 µM; for red/green cell ratio (normalised): actives lie on both sides, counts scaled to control wells, 1 = unselective
[20] = stronger effect = lower value, cell number ratio, induced over uninduced
[21] = measured here: relative caspase fold change +Dox/-Dox
[22] = measured here: total cells with miR-34 induction, stronger effect = lower value
[23] = measured here: total cells without miR-34 induction
[24] = measured here: epithelial PC-3E GFP cell survival
[25] = measured here: mesenchymal TEM4-18 mCherry cell survival

Nc1nc(Cl)nc2c1ncn2[C@@H]1O[C@H](CO)[C@@H](O)[C@@H]1F
1.45 and 0.847: fold change [14, 21]
84%: viability [1]
active: viability decrease [4] 44.1% | tube area decrease [5] 104% | inhibition of viability [7] 80.9% | viability decrease (inhibition) [8] 59.6% | AC50 [11] 0.332 µM | viability ([16]; at 0.0195 µM, OCI-P5x cells, without rucaparib) 95% | viability ([16]; at 0.0781 µM, OCI-C5x cells, with rucaparib 10 µM, 100% = cells with rucaparib alone) 98% | viability ([16]; at 0.0781 µM, OCI-C5x cells, without rucaparib) 78.6% | viability ([16]; at 0.0781 µM, OCI-P5x cells, without rucaparib) 84.8% | viability ([16]; at 0.313 µM, OCI-C5x cells, with rucaparib 10 µM, 100% = cells with rucaparib alone) 24% | viability ([16]; at 0.313 µM, OCI-C5x cells, without rucaparib) 24.6% | viability ([16]; at 0.313 µM, OCI-P5x cells, with rucaparib 20 µM, 100% = cells with rucaparib alone) 57.8% | viability ([16]; at 0.313 µM, OCI-P5x cells, without rucaparib) 29.3% | viability ([16]; at 1.25 µM, OCI-C5x cells, with rucaparib 10 µM, 100% = cells with rucaparib alone) 22.5% | viability ([16]; at 1.25 µM, OCI-C5x cells, without rucaparib) 23.9% | viability ([16]; at 1.25 µM, OCI-P5x cells, with rucaparib 20 µM, 100% = cells with rucaparib alone) 42.3% | viability ([16]; at 1.25 µM, OCI-P5x cells, without rucaparib) 20.5% | viability ([16]; at 5 µM, OCI-C5x cells, with rucaparib 10 µM, 100% = cells with rucaparib alone) 19.1% | viability ([16]; at 5 µM, OCI-C5x cells, without rucaparib) 19.7% | viability ([16]; at 5 µM, OCI-P5x cells, with rucaparib 20 µM, 100% = cells with rucaparib alone) 36.1% | viability ([16]; at 5 µM, OCI-P5x cells, without rucaparib) 18.2%
17.4%: nuclear beta-catenin stimulation ([2]; stimulation, at 2 µM)
inactive: parasite load remaining [1] 11.2% | nuclear beta-catenin stimulation ([2]; at 10 µM) 30.8% | insulin secretion stimulation [3] 0.1% | GLP1 secretion stimulation [6] 0.3% | viability decrease (inhibition) [9] 43.5% | remaining activity [10] 104% | outcome [12] | outcome [13] | fold change [14, 20] 1.02 and 0.96 | viability ([16]; at 0.000305 µM, OCI-C5x cells, with rucaparib 10 µM, 100% = cells with rucaparib alone) 115% | viability ([16]; at 0.000305 µM, OCI-C5x cells, without rucaparib) 107% | viability ([16]; at 0.000305 µM, OCI-P5x cells, with rucaparib 20 µM, 100% = cells with rucaparib alone) 116% | viability ([16]; at 0.000305 µM, OCI-P5x cells, without rucaparib) 113% | viability ([16]; at 0.00122 µM, OCI-C5x cells, with rucaparib 10 µM, 100% = cells with rucaparib alone) 118% | viability ([16]; at 0.00122 µM, OCI-C5x cells, without rucaparib) 113% | viability ([16]; at 0.00122 µM, OCI-P5x cells, with rucaparib 20 µM, 100% = cells with rucaparib alone) 112% | viability ([16]; at 0.00122 µM, OCI-P5x cells, without rucaparib) 109% | viability ([16]; at 0.00488 µM, OCI-C5x cells, with rucaparib 10 µM, 100% = cells with rucaparib alone) 116% | viability ([16]; at 0.00488 µM, OCI-C5x cells, without rucaparib) 110% | viability ([16]; at 0.00488 µM, OCI-P5x cells, with rucaparib 20 µM, 100% = cells with rucaparib alone) 115% | viability ([16]; at 0.00488 µM, OCI-P5x cells, without rucaparib) 118% | viability ([16]; at 0.0195 µM, OCI-C5x cells, with rucaparib 10 µM, 100% = cells with rucaparib alone) 113% | viability ([16]; at 0.0195 µM, OCI-C5x cells, without rucaparib) 112% | viability ([16]; at 0.0195 µM, OCI-P5x cells, with rucaparib 20 µM, 100% = cells with rucaparib alone) 111% | viability ([16]; at 0.0781 µM, OCI-P5x cells, with rucaparib 20 µM, 100% = cells with rucaparib alone) 111% | remaining NAD [17] 10 nM | z-score [18] -0.56 and -2.21
3880 and 3040: cell count [14, 22]
2.02: z-score ([15]; Rieske KO mouse fibroblast survival, CellTiter-Glo 72 h)
-2.1: z-score ([15]; MELAS cybrid survival, CellTiter-Glo 48 h, stronger effect = higher value)
3820 and 3160: cell count [14, 23]

CC(=O)OCC(=O)[C@@]1(O)CCC2C3CCC4=CC(=O)CC[C@]4(C)C3[C@@H](O)C[C@@]21C (some centres undefined)
73.9% and 90.3%: viability [1]
inactive: parasite load remaining [1] 123% and 70.8% | nuclear beta-catenin stimulation ([2]; at 10 µM) -1.1% | insulin secretion stimulation [3] -1.3% | viability decrease [4] -8% | tube area decrease [5] 1.6% | GLP1 secretion stimulation [6] -3.9% | inhibition of viability [7] -1.6% | viability decrease (inhibition) [8] -3% | viability decrease (inhibition) [9] -12.5% | red/green cell ratio (normalised) [19] 1.16 | fold change [14, 20] 0.742
1.44: normalised cell number [19, 25]
1.24: normalised cell number [19, 24]
6930: cell count [14, 22]
1.6: fold change [14, 21]
9340: cell count [14, 23]
-0.8%: nuclear beta-catenin stimulation ([2]; stimulation, at 2 µM)

C[C@@]12C(=O)OC(=O)[C@]1(C)C1CCC2O1
1.01: normalised cell number [19, 25]
inactive: insulin secretion stimulation [3] 2.3% | red/green cell ratio (normalised) [19] 0.98
1.02: normalised cell number [19, 24]
active: nuclear beta-catenin stimulation ([2]; at 10 µM) -1.7% | viability decrease [4] 83.1% | tube area decrease [5] 111% | GLP1 secretion stimulation [6] 20.1% | inhibition of viability [7] 73% | viability decrease (inhibition) [8] 112% | viability decrease (inhibition) [9] 91%
49.7%: nuclear beta-catenin stimulation ([2]; stimulation, at 2 µM)

O=C(OOC(=O)c1ccccc1)c1ccccc1
82.1%: viability [1]
1.15: normalised cell number [19, 25]
inactive: parasite load remaining [1] 39% | nuclear beta-catenin stimulation ([2]; at 10 µM) 2.3% | insulin secretion stimulation [3] -1.3% | viability decrease [4] -5.45% | tube area decrease [5] -15.4% | GLP1 secretion stimulation [6] -3.2% | inhibition of viability [7] 1.1% | viability decrease (inhibition) [8] 10% | viability decrease (inhibition) [9] 18.9% | red/green cell ratio (normalised) [19] 1.04 | fold change [14, 20] 0.948 | remaining NAD [17] 10 nM
0.3%: nuclear beta-catenin stimulation ([2]; stimulation, at 2 µM)
10800: cell count [14, 22]
1.11: normalised cell number [19, 24]
3.94: fold change [14, 21]
11400: cell count [14, 23]
